Bioassay records (PubChem BioAssay)
This is a sample that favours compounds with a hit; in the whole collection about 2.4% have one here.
D2 ag-1 = activates the human D2 dopamine receptor; P14416; DiscoveRx PathHunter D2 beta-arrestin, luminescence, 90 min; 100% = 57 uM dopamine signal; activation, % (concentration not given with the values); 0.084% of 360,000 active; AID 624465; in the data active means activation above about 40%; inconclusive means between about 15% and that limit
Target sequence (P14416 whole entry, looked up): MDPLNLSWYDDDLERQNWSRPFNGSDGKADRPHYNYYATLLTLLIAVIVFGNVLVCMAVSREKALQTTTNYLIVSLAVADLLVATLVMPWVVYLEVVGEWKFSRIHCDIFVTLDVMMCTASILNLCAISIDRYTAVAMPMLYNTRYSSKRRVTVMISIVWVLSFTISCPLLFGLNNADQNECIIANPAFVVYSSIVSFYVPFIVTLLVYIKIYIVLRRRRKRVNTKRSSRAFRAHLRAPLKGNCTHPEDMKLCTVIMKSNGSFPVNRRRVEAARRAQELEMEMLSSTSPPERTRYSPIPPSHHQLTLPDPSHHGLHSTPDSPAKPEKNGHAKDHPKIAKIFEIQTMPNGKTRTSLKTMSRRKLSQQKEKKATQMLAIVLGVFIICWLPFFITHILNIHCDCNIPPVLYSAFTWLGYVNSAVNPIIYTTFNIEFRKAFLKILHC
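Agonist mode: compounds alone added to overnight-plated D2 PathHunter cells for 90 min at 37 C, with 57 uM final dopamine (EC100) defining full response. Beta-arrestin recruitment detected by chemiluminescent reagent, read after 1 h at ambient temperature.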
D2 antag = D2 dopamine receptor (human) antagonism | P14416 | HEK293 TREx D2 cells, calcium flux, dopamine EC80 | inhibition, % at 10 µM | 2% of 340,000 active | AID 485344; in the data active means inhibition above about 30%; inactive means below that, where a call was filed; further: 0% is about no effect
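In this primary screen, negative modulation is detected by tracking calcium flux after an EC80 dopamine challenge in inducible HEK293 T-REx D2 cells preexposed to test compound for 180 s.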
D2 PAM-1 = human D2 receptor positive allosteric modulation; P14416; DiscoveRx D2 beta-arrestin cells, luminescence, 90 min; 100% = 57 uM dopamine signal; potentiation, % (concentration not given with the values); 0.23% of 360,000 active; AID 624464; in the data active means potentiation above about 50%; inconclusive means mostly about 30% to 49%
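D2 cells co-treated with compound plus 50 nM dopamine (EC20) for 90 min at 37 deg C to detect potentiation. Beta-arrestin recruitment was read as enzyme-fragment luminescence after 1 h at ambient temperature. Full response was set by 57 uM dopamine.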
D2 PAM-2 = positive allosteric modulators of human D2 dopamine receptor. P14416. 0.34% of 340,000 active. HEK293 T-REx D2, calcium flux, EC20 dopamine potentiation. potentiation, % at 10 µM;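 active means potentiation over 3 SD above the plate norm, cut at about 30% in these data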; further: 0% is about no effect
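Tetracycline-induced HEK293 T-REx cells force-coupled to calcium signalling expressed D2; compounds were pin-added after a 10 s baseline, read kinetically 180 s, then an EC20 dopamine challenge followed with a further 180 s calcium read.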
D2 ag-2 = agonists of human D2 dopamine receptor; HEK293 T-REx D2 cells, calcium flux agonist mode; activation, % at 2 µM; 0.53% of 340,000 active;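 active means activation over 3 SD above normal in the single-dose calcium agonist read, cut at about 30% in these data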; further: 0% is about no effect
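HEK293 Trex D2 cells, tetracycline-induced, o/n 30 C 5% CO2; no-wash Ca dye, RT 30–90 min; 10-cycle baseline, 23 nl cpd added, kinetic Ca read 180 s; agonist hits = positive Ca response.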
Starred values were filed as active, the others as inactive; ? = inconclusive; / = no result shown.

SMILES	D2 ag-1	D2 antag	D2 PAM-1	D2 PAM-2	D2 ag-2
CCC(C)NC(=O)CCC(=O)OC1O[C@H]2OC3(C)CC[C@H]4[C@H](C)CCC(C1C)C24OO3 (some centres not stated)	57.5*	-30.9	24.4	7.3	-0.2
O=c1[nH]c2ccccc2n1C1CCN(C(CCc2ccccc2)c2nnnn2-c2ccc3c(c2)OCCO3)CC1 (configuration not stated)	11.3	/	58.1*	/	/
CN1CC(C(=O)c2ccccc2)C(c2ccccc2)C1 (configuration not stated)	2.8	35.1*	-13.9	-28.8	1.5
COc1ccc2[nH]cc(CCNCc3cccnc3)c2c1	3.1	-7.7	-1.2	-12.5	0.0
O=c1c2ccccc2nc(/C=C/c2cccc3ccccc23)n1-c1ccccc1Cl	/	/	/	-3.4	/
Fc1ccc(CNCCc2c[nH]c3ccccc23)cc1	3.9	-17.0	-22.5	-15.4	1.5
O=C(c1ccc2c(=O)n(Cc3ccc4c(c3)OCO4)c(=S)[nH]c2c1)N1CCC2(CC1)OCCO2	-0.8	43.9*	-10.1	6.4	0.1
CCc1nn(CC(=O)N2CCC3(CC2)OCCO3)c(=O)c2cc3ccccc3n12	2.8	-5.0	-1.6	-12.1	31.8*
O=C1NC(=O)N(Cc2ccco2)C(=O)/C1=C/C=C/c1ccco1	-5.0	34.4*	1.2	-6.5	7.5
CSc1ccc(CN2CCN(Cc3ccccc3Cl)CC2)cc1	-3.0	69.5*	-25.8	-30.8	-4.7
CCCCn1c(NC(=O)c2ccc(Br)o2)c(C(=O)OCC)c2nc3ccccc3nc21	-15.4	-5.2	-14.0	-16.4	37.3*
CC(C)(C)c1ccc(OCC(=O)Nc2ccc(Cl)cc2C(=O)c2ccccc2)cc1	/	/	/	2.2	0.3
COc1cc(/C=C/[N+](=O)[O-])ccc1O	-1.2	-17.9	-0.3	4.7	2.1
Nc1c(Br)cc2c3c(cccc13)-c1ccccc1-2	7.3	/	59.5*	/	/
COc1cccc(C(c2nnnn2-c2ccc3c(c2)OCCO3)N2CCC(n3c(=O)[nH]c4ccccc43)CC2)c1OC (configuration not stated)	3.7	/	?	/	/
COc1cc2c(cc1OC)-c1c3c(cc4c1[C@@H](C2)N(C)CC4)OCO3	4.5	4.3	-26.4	-10.9	0.0
COc1ccccc1N=Cc1c(O)n(C)c(=O)n(C)c1=O	-3.4	34.9*	-14.9	-0.3	0.2
Cc1ccc(OCC(=O)Nc2ccc(Cl)cc2C(=O)c2ccccc2)cc1C	/	/	/	-5.6	/
OC(CN1CCC(c2c[nH]c3ccccc23)CC1)C(F)(F)F (configuration not stated)	-5.3	77.0*	-9.9	-15.4	0.4
Cc1nn(CC(C)C)c(Cl)c1C(=O)NC1CCCC1	-2.1	/	-8.1	/	/
O=c1[nH]c2ccccc2n1C1CCN(C(CCc2ccccc2)c2nnnn2Cc2ccccc2)CC1 (configuration not stated)	12.6	/	51.9*	/	/
CCN1CCN(Cc2cc(C(C)(C)C)c(O)c(C(C)(C)C)c2)CC1	/	45.9*	/	-23.4	-1.2
Cc1ccc2c(c1)C1CN(C)CCC1N2C(=O)/C(C#N)=C/c1ccc2c(c1)OCO2 (configuration not stated)	-1.5	47.7*	-5.5	-9.5	-0.2
COc1ccccc1N1CCN(Cc2cc(C)c(C)cc2O)CC1	-5.1	/	-19.0	/	/
O=c1[nH]c2ccccc2n1C1CCN(C(c2ccccc2OC(F)(F)F)c2nnnn2-c2ccc3c(c2)OCCO3)CC1 (configuration not stated)	10.0	/	61.2*	/	/
SMILES	D2 ag-1	D2 antag	D2 PAM-1	D2 PAM-2	D2 ag-2
CC1(C)Cc2c(sc3c2C(=O)NC(c2cccnc2)N3)CO1 (configuration not stated)	-2.7	69.5*	-4.2	/	0.6
COc1cc2c(cc1O)[C@@H]1Cc3ccc(OC)c(O)c3CN1CC2	9.0	75.2*	-4.6	-11.6	-0.9
O=C(Nc1ccccc1C(F)(F)F)c1cccn(Cc2ccccc2)c1=O	/	/	/	5.5	0.6
CCCC(CCC)C(=O)OC[N+](C)(C)CCOC(=O)C(O)(c1ccccc1)C1CCCC1 (configuration not stated)	-5.4	39.1*	-10.6	-3.6	-1.4
CCN1CCN(Cc2cc(Br)ccc2O)CC1	-0.1	63.9*	-40.5	-20.6	1.0
CN1/C(=C\C=C\C2=[N+](C)c3ccc4ccccc4c3C2(C)C)C(C)(C)c2ccccc21	/	39.0*	/	27.3	1.6
C/C=C(\C)C(=O)OC1C(C)=C2C(C1OC(=O)CCCCC)C(C)(OC(C)=O)CC(OC(=O)CCC)C1(O)C2OC(=O)C1(C)O (configuration not stated)	/	35.9*	/	-12.0	66.3*
Cc1cc(C)c(NC2=NCCCS2)c(C)c1	1.4	-21.1	-21.7	50.3*	-0.1
c1ccc2c(c1)Nc1ccccc1S2	?	-12.9	67.8*	4.1	2.1
CCCCn1c(O)c(C(C)=NCCc2c[nH]c3ccccc23)c(=O)[nH]c1=O	0.5	-1.7	-1.6	3.4	2.6
COc1ccccc1N1CCN(Cc2cccc(Br)c2)CC1	-4.5	75.8*	-2.4	-24.5	-0.9
CCC1(c2ccccc2)C(=O)N(C)C(=O)N(C)C1=O	1.6	34.0*	-5.7	-14.9	0.6
O=C(CCCN1CCC2(CC1)C(=O)NCN2c1ccccc1)c1ccc(F)cc1	/	71.3*	/	/	75.8*
COc1ccc(C[C@@H]2c3cc(O)c(OC)cc3CCN2C)cc1O	-1.2	51.9*	-26.4	-17.7	0.1
Cc1ccc(Cn2cccc(C(=O)Nc3cc([N+](=O)[O-])ccc3C)c2=O)cc1	/	/	/	-6.5	-2.3
CN1CCc2cccc(Cl)c2CC1	-0.8	52.6*	-31.9	-18.5	0.8
CCCCn1nnnc1C(C1CC1)N1CCC(n2c(=O)[nH]c3ccccc32)CC1 (configuration not stated)	11.7	/	2.5	/	/
CC[C@@H](CO)NC(=O)[C@@H]1C=C2c3cccc4[nH]cc(c34)C[C@H]2N(C)C1	41.8*	/	?	/	/
CCOc1ccc(CN(CCc2ccc3c(c2)OCO3)Cc2cccc(C)c2)cc1	/	/	/	-22.8	/
O=c1c2ccccc2nc(-c2ccco2)n1-c1nccs1	-3.3	30.2*	-5.0	0.0	1.0
Cc1ccc(-n2c(/C=C/c3ccc(Br)s3)nc3ccccc3c2=O)cc1	/	/	/	11.0	-0.1
